A number with no mark means an inactive call. For some of these results: Measured potencies and affinities stand elsewhere. The source made the active and inactive calls. Unless noted, no rule for the calls is given here.
Legend:
[1] = antimalarial activity against Dd2 strain (AID 2302;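 active = growth inhibition above 50% at the single 2 µM test dose, taken to imply half-maximal potency below 2 µM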;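 also: 0% = DMSO untreated growth and 100% = chloroquine plus artemisinin killed control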); conditions: P. falciparum Dd2 in RBCs, LDH growth readout, 72 h; at 2 µM; hits give high values
[2] = HepG2 cytotoxicity, primary screen, cytotoxicity control for P. falciparum antimalarial project, cell-based, ATP luminescence (AID 2303;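 active = inhibition above 50%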;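 also: 0% = DMSO wells and 100% = digitonin-killed cells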); conditions: HepG2 viability, 24-48 h, at 10 µM, hits give high values
[3] = target: L-lactate dehydrogenase (Plasmodium falciparum (isolate CDC / Honduras)) (UniProt Q27743); experiment: PfLDH activity inhibition – cell lysate, 3D7 strain, counter-screen for P. falciparum growth inhibition project (AID 2304);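 also: 0% = vehicle and 100% = reference inhibitor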; conditions: P. falciparum 3D7 crude extract, LDH APAD/NBT absorbance; at 2 µM; hits give high values
[4] = inhibition of 3D7 malaria parasite growth – strain 3D7 (AID 2306);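 also: 0% = DMSO wells and 100% = chloroquine plus artemisinin control wells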; conditions: P. falciparum 3D7 erythrocytic growth, LDH absorbance, 72 h; at 2 µM; hits give high values
[5] = target: Calcium-dependent protein kinase 1 (Plasmodium falciparum (isolate 3D7)) (UniProt P62344); experiment: PfCDPK1 kinase inhibitors, biochemical, TCAMS library (AID 1159585; cut-off not given, nearly all actives have IC50 up to about 0.98 µM;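 also: inhibitors leave more ATP so luminescence rises with inhibition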); conditions: recombinant PfCDPK1, Kinase-Glo ATP depletion luminescence
[6] = target: Plasmodium falciparum protein kinase 6 (PK6, PF3D7_1337100) (UniProt Q8IDW1); experiment: PfPK6 kinase inhibitors, biochemical, TCAMS library (AID 1159586); conditions: recombinant PfPK6, Kinase-Glo ATP depletion luminescence
[7] = target: Protein kinase 7 (PK7), Plasmodium falciparum 3D7 (PF3D7_0213400) (UniProt Q7YTF7); experiment: inhibition of Plasmodium PK7 catalytic activity – biochemical, TCAMS antimalarial set, Kinase-Glo luminescence (AID 1159587); conditions: recombinant PfPK7, Kinase-Glo ATP depletion luminescence
[8] = target: Calcium-dependent protein kinase 4 (Plasmodium falciparum (isolate 3D7)) (UniProt Q8IBS5); experiment: PfCDPK4 kinase inhibitors, biochemical, TCAMS library (AID 1159588; cut-off not given, nearly all actives have IC50 up to about 0.91 µM); conditions: recombinant PfCDPK4, Kinase-Glo ATP depletion luminescence
Sequence of Calcium-dependent protein kinase 4 (Plasmodium falciparum (isolate 3D7)) (Q8IBS5 whole entry, looked up): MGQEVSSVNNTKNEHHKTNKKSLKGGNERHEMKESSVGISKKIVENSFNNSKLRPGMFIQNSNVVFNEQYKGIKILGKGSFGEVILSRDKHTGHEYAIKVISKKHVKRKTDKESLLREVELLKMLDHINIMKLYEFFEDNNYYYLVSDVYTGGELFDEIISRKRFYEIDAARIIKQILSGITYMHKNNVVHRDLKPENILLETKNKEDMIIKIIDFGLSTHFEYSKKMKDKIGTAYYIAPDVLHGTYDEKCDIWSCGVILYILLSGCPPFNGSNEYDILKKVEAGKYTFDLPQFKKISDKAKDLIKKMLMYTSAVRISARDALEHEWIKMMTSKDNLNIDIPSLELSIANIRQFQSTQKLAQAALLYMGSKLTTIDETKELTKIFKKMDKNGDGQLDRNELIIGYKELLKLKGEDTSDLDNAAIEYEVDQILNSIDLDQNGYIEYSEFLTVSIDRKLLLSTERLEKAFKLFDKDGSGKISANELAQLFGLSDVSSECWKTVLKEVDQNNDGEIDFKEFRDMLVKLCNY

Sequence of Protein kinase 7 (PK7), Plasmodium falciparum 3D7 (PF3D7_0213400) (Q7YTF7 1-343): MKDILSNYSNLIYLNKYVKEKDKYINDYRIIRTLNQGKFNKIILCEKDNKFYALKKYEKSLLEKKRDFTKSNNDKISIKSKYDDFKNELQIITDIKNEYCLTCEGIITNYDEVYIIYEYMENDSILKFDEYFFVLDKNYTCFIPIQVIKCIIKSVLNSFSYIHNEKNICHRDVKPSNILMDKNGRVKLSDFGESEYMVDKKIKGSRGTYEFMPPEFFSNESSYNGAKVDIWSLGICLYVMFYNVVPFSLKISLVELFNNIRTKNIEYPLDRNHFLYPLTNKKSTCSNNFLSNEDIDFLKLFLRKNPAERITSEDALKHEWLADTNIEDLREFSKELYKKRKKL
Sequence of Calcium-dependent protein kinase 1 (Plasmodium falciparum (isolate 3D7)) (P62344 whole entry, looked up): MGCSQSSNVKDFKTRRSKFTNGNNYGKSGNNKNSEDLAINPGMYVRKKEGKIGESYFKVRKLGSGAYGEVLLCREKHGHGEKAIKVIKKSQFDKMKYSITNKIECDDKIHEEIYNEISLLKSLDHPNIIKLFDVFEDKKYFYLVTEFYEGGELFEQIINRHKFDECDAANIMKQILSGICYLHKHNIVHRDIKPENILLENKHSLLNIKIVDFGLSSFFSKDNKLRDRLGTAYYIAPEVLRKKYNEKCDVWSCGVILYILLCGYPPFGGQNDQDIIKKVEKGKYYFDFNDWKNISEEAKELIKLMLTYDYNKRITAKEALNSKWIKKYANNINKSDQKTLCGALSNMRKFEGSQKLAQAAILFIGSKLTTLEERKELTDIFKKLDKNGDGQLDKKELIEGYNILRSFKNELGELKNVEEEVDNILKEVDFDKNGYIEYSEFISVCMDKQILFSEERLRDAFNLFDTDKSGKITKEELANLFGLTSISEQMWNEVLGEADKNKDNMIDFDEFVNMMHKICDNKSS
Sequence of L-lactate dehydrogenase (Plasmodium falciparum (isolate CDC / Honduras)) (Q27743 whole entry, looked up): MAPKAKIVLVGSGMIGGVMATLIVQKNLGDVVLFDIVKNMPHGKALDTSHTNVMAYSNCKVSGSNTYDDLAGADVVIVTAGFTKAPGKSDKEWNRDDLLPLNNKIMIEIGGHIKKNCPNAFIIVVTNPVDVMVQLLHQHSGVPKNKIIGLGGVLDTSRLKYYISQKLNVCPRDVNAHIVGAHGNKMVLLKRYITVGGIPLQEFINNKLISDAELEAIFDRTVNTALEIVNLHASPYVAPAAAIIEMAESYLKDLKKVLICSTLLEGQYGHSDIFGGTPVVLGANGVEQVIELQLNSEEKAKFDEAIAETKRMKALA
Sequence of Plasmodium falciparum protein kinase 6 (PK6, PF3D7_1337100) (Q8IDW1 1-305): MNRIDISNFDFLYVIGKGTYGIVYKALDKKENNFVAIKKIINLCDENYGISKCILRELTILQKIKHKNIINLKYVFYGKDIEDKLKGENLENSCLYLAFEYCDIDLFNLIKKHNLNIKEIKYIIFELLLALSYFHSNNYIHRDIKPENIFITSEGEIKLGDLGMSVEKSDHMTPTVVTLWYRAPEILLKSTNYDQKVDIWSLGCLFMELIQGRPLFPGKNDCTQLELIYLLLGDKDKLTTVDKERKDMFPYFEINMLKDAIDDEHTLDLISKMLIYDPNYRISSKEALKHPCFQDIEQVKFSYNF

Row | SMILES | growth inhibition [1] | inhibition [2] [%] | inhibition [3] [%] | growth inhibition [4] | outcome [5] | outcome [6] | outcome [7] | outcome [8]
1 | O=C(CCCCCNC(=O)c1ccc(O)c(-c2ccc(Cl)c(Cl)c2)c1)NC1CCCc2ccccc21 (stereo not given) | 13% | -7 | -6 | 97% (active) | inactive | inactive | inactive | inactive
2 | Cc1cc(N2CCCC2)nc(Nc2ccc(NC(=O)Nc3ccccc3)cc2)n1 | 100% (active) | 35 | 1 | 99% (active) | inactive | inactive | inactive | inactive
3 | CC(O)C1CCCCN1C(=O)c1ccc(-c2cccc(-c3nc4ccc(F)cc4[nH]3)c2)cc1 (stereo not given) | 97% (active) | 30 | -6 | 100% (active) | inactive | inactive | inactive | inactive
4 | CCOC(=O)CNC(=O)N1CCN(C(=O)NCC(=O)OCC)CC1 | 0% | -9 | -2 | 93% (active) | inactive | inactive | inactive | inactive
5 | Cc1cccc2[nH]c(-c3cccc(-c4ccc(CNCc5ccc(S(C)(=O)=O)cc5)cc4)c3)nc12 | 98% (active) | 8 | 6 | 101% (active) | inactive | inactive | inactive | inactive
6 | O=C(c1c(-c2[nH]c3ccccc3c2C(=O)C(F)(F)F)[nH]c2ccccc12)C(F)(F)F | 99% (active) | 18 | 3 | 97% (active) | inactive | inactive | inactive | inactive
7 | CC(=O)Nc1cccc(C(=O)Nc2cccc(-c3csc(-c4nc5ccccc5[nH]4)c3)c2)c1 | 97% (active) | 39 | 1 | 96% (active) | inactive | inactive | inactive | inactive
8 | CC(C)Cc1ccc(N2CCN(CCCCNC(=O)c3ccc(NC(=O)c4ccc(Cl)c(Cl)c4)cc3)CC2)cc1 | 25% | 21 | 0 | 94% (active) | inactive | inactive | inactive | inactive
9 | CSC1=NC(=Nc2c(C)cccc2C)C2(CCC(C(C)(C)C)CC2)N1c1ccc(O)cc1 (stereo not given) | 93% (active) | 5 | 1 | 97% (active) | inactive | inactive | inactive | inactive
10 | CCc1cn2c3c(cc(C(=O)N[C@@H](Cc4ccccc4)[C@H](O)CNCc4ccccc4)cc13)N(C)S(=O)(=O)CC2 | 99% (active) | 3 | 1 | 98% (active) | inactive | inactive | inactive | inactive
11 | O=c1ccc2ccc(F)c3c2n1CC3CN1CCC(NCc2ccc(-c3cccc(Cl)c3)nc2)CC1 (stereo not given) | 33% | 16 | 3 | 96% (active) | inactive | inactive | inactive | inactive
12 | CN1CCN(c2ccnc3ccc(NC(=O)Cc4cccc(Cl)c4Cl)cc23)CC1 | 64% (active) | 8 | 3 | 102% (active) | inactive | inactive | inactive | inactive
13 | CC(C)(C)c1ccc(NC(=O)Nc2ccc(Cn3ncc(N4CCCNCC4)c(Cl)c3=O)cc2)cc1 | 33% | -4 | -7 | 95% (active) | inactive | inactive | inactive | inactive
14 | CN1CCC(COc2ccc(CN3CCC(NC(=O)c4cccc(Cl)c4)CC3)cc2)CC1 | 13% | 16 | -2 | 94% (active) | inactive | inactive | inactive | inactive
15 | O=C(N[C@@H](CC1CCCCC1)C(=O)NC1CC1)c1ccc(O)c(-c2cccc(C(F)(F)F)c2)c1 | 47% | -5 | -4 | 99% (active) | inactive | inactive | inactive | inactive
16 | O=C(NCCCCN1CCC(c2nc3ccccc3s2)CC1)c1cc2ccccc2[nH]1 | 64% (active) | 43 | -5 | 86% (active) | inactive | inactive | inactive | inactive
17 | C[C@@H](CNc1ccnc(Nc2ccc3[nH]c(=O)[nH]c3c2)n1)c1ccccc1 | 1% | 42 | -3 | 100% (active) | inactive | inactive | inactive | inactive
18 | CSc1ccccc1NC(=S)NC1CCN(CCCCCNC(=O)/C=C/c2ccc(Cl)c(Cl)c2)CC1 | 27% | 19 | 4 | 98% (active) | inactive | inactive | inactive | inactive
19 | O=C(Nc1ccc2c(c1)CCN2C1CCN(Cc2cccc(C(F)(F)F)c2)C1)c1ccco1 (stereo not given) | 92% (active) | 4 | -1 | 95% (active) | inactive | inactive | inactive | inactive
20 | N#Cc1ccc(N(CCOC(=O)c2ccc(Br)s2)Cc2ccccc2C(F)(F)F)cc1C(F)(F)F | 48% | 8 | 3 | 82% (active) | inactive | inactive | inactive | inactive

— PubChem BioAssay
